The structures appear in SMILES notation. Compounds without any hit were thinned out: in the full panel of roughly 83,000, 20% have a hit.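 Step 1: grow cells in 96-well plates. Step 2: add test compound at a single concentration. Step 3: incubate 48 h. Step 4: record percent growth.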 Values without a mark were called inactive. Active and inactive are the calls of the source. How the source made its calls: active means growth percent below 10; inactive means the rest.

Data on seven compounds can be found in PubChem BioAssay (NCI).

Some test systems named below: DU-145 prostate; K-562 leukemia; MALME-3M melanoma; MDA-MB-231 breast; RXF 393 renal; SF-268 CNS; SF-295 CNS; SF-539 CNS; UACC-257 melanoma; M14 melanoma; HCT-15 colon; HT29 colon; SNB-75 CNS; SNB-19 CNS; U251 CNS; PC-3 prostate; SK-MEL-5 melanoma; UACC-62 melanoma; SK-MEL-28 melanoma; LOX IMVI melanoma.
Assay in all cases: NCI-60 one-dose screen, 48 h (100 = growth as untreated, 0 = no growth, -100 = all killed)
Conditions in all cases: 10 µM unless noted

Take `COc1ccc(Oc2nc(Nc3ccc(N4CCOCC4)nc3)ncc2NC(=O)c2cc(OC)cc(OC)c2)cc1`: the growth with DU-145 prostate is 89.6%; in the test on K-562 leukemia, 49.8%; with MALME-3M melanoma, 107%; in the test on MDA-MB-231 breast, 81.9%; in the test with RXF 393 renal, 58.6%; in the test with SF-268 CNS it was 82.2%. In addition, the growth was 83.7% in the test with SF-295 CNS; 78.2% with SF-539 CNS; 89.7% in the test with UACC-257 melanoma; 72.8% in the test on M14 melanoma; 52.9% in the test on HCT-15 colon; 77.8% with HT29 colon. The growth with SNB-75 CNS is 70.6%; in the test on SNB-19 CNS, 80.6%; in the test on U251 CNS it was 84.2%; in the test on PC-3 prostate it was 67.9%; with SK-MEL-5 melanoma, 70.9%; in the test on UACC-62 melanoma it was 69.3%. The growth with SK-MEL-28 melanoma was 79.8%.
In the case of `C=C(CNCCc1ccc(O)cc1)[C@@H]1CC[C@]2(COC3CCCCO3)CC[C@]3(C)[C@H](CC[C@@H]4[C@@]5(C)CCC(NCCO)C(C)(C)[C@@H]5CC[C@]43C)[C@@H]12` (stereo not given in full), the growth in the test on DU-145 prostate is -91.9% (active); in the test on K-562 leukemia, -66.1% (active); with MALME-3M melanoma, -86.4% (active); with MDA-MB-231 breast it was -94.3% (active); in the test with RXF 393 renal, -88.9% (active); with SF-268 CNS, -87.9% (active). Further, the growth in the test on SF-295 CNS was -82.4% (active); with SF-539 CNS, -91.9% (active); with UACC-257 melanoma it was -85.6% (active); with M14 melanoma, -86.8% (active); with HCT-15 colon, -93.5% (active); with HT29 colon, -90.3% (active). For the same compound, the growth in the test on SNB-75 CNS was -17.6% (active); in the test with SNB-19 CNS, -93.9% (active); in the test with U251 CNS it was -95% (active); with PC-3 prostate, -92.6% (active); in the test on SK-MEL-5 melanoma, -95.4% (active); in the test with UACC-62 melanoma, -85.9% (active). In addition, the growth in the test with SK-MEL-28 melanoma was -94.4% (active).
Turning to `C[C@@H]1C(=O)N(C[C@@H](Cc2ccccc2)NC(=O)OCc2ccccc2)[C@]1(Cc1ccccc1)C(=O)OCc1ccccc1`, the growth in the test with DU-145 prostate was 78.3%; with K-562 leukemia, 36.5%; with MALME-3M melanoma, 24.9%; in the test on MDA-MB-231 breast it was 41.9%; in the test with RXF 393 renal, 34.8%; in the test on SF-268 CNS, 56.7%. For the same compound, the growth is 21.4% in the test on SF-295 CNS; 59.6% in the test on SF-539 CNS; 19.7% in the test with UACC-257 melanoma; 44.8% in the test with M14 melanoma; 41.6% with HCT-15 colon; 50.7% with HT29 colon. Also, the growth in the test with SNB-75 CNS is 61.1%; with SNB-19 CNS, 44.3%; in the test with U251 CNS, 34.6%; with PC-3 prostate, 14.2%; with SK-MEL-5 melanoma, -6.61% (active); with UACC-62 melanoma, 43.3%. The growth is 51.8% with LOX IMVI melanoma and 63.9% in the test on SK-MEL-28 melanoma.
Turning to `COC(=O)c1ccc(CSc2nnc(-c3ccncc3)o2)cc1`, the growth is 114% in the test with DU-145 prostate; 93.9% in the test with K-562 leukemia; 103% with MALME-3M melanoma; 106% in the test with MDA-MB-231 breast; 122% in the test on RXF 393 renal; 101% in the test on SF-268 CNS. Further, the growth with SF-295 CNS was 109%; in the test on SF-539 CNS, 98.7%; in the test on UACC-257 melanoma, 99%; in the test on M14 melanoma it was 102%; with HCT-15 colon, 108%; in the test with HT29 colon it was 109%. The growth with SNB-75 CNS was 81.9%; in the test with SNB-19 CNS, 110%; in the test with U251 CNS, 104%; with PC-3 prostate, 87.5%; in the test with SK-MEL-5 melanoma, 112%; with UACC-62 melanoma it was 97.5%. For the same compound, the growth with SK-MEL-28 melanoma was 107%.
Take `O=C(CC12CC3CC(CC(C3)C1)C2)NCCOCCOCCOCCNC(=O)c1cc2c(o1)C(=O)c1ccccc1C2=O`: the growth in the test with DU-145 prostate was -95.6% (active); with K-562 leukemia it was 2.13% (active); in the test on MALME-3M melanoma, -96.3% (active); with MDA-MB-231 breast, -0.382% (active); in the test with RXF 393 renal, -51.3% (active); with SF-268 CNS it was -3.17% (active). Also, the growth was -90.1% (active) with SF-295 CNS; -90.4% (active) in the test on SF-539 CNS; -80.7% (active) with UACC-257 melanoma; -76.2% (active) in the test with M14 melanoma; -78.5% (active) with HCT-15 colon; 1.17% (active) in the test with HT29 colon. Further, the growth with SNB-75 CNS is -98.9% (active); in the test with SNB-19 CNS, -0.887% (active); in the test on U251 CNS it was -19.6% (active); in the test with PC-3 prostate it was 13.1%; with SK-MEL-5 melanoma it was -98.4% (active); with UACC-62 melanoma, -94.6% (active). For the same compound, the figures for the growth in the test with LOX IMVI melanoma and in the test with SK-MEL-28 melanoma were -52.4% (active) and -58.5% (active), respectively.
Consider `COc1cc2c(cc1OC)-c1ccc3cc4c(cc3c1N(CCN(C)C)C2)OCO4`, for which the growth was 6.23% (active) in the test with DU-145 prostate; 2.7% (active) in the test with K-562 leukemia; 24.3% with MALME-3M melanoma; -2.8% (active) in the test with MDA-MB-231 breast; -32.7% (active) with RXF 393 renal; 23.6% in the test on SF-268 CNS. In addition, the growth was -6.18% (active) in the test on SF-295 CNS; -7.83% (active) in the test on SF-539 CNS; 10.4% in the test with UACC-257 melanoma; -7.62% (active) in the test on M14 melanoma; 56.7% with HCT-15 colon; -45.8% (active) with HT29 colon. Besides, the growth in the test on SNB-75 CNS was -5.56% (active); in the test with SNB-19 CNS, 8.26% (active); with U251 CNS, -42.9% (active); in the test on PC-3 prostate, 0.178% (active); in the test with SK-MEL-5 melanoma it was -10.9% (active); in the test on UACC-62 melanoma, 3.42% (active). The growth in the test on SK-MEL-28 melanoma is 43.7%.
Regarding `Cc1cc(N2CCCCC2)nc(N(CCNc2ccnc3cc(Cl)ccc23)Cc2ccccn2)n1`, the growth in the test with DU-145 prostate is 61.9%; in the test on K-562 leukemia, 7.83% (active); in the test with MALME-3M melanoma, 74.1%; in the test on MDA-MB-231 breast, 49.6%; in the test on RXF 393 renal, 30.7%; in the test on SF-268 CNS, 71.8%. The growth was 21.5% with SF-295 CNS; 39.2% in the test on SF-539 CNS; 66.9% in the test with UACC-257 melanoma; 45% with M14 melanoma; 17.6% in the test on HCT-15 colon; 13.1% in the test with HT29 colon. The growth is 80.3% in the test with SNB-75 CNS; 75% with SNB-19 CNS; 41.8% in the test on U251 CNS; 45.1% in the test on PC-3 prostate; 48.8% with SK-MEL-5 melanoma; 67.5% in the test on UACC-62 melanoma. For the same compound, the growth with SK-MEL-28 melanoma is 62.7%.
